# Source: PubChem BioAssay
# LAP4-GFP MLPCN – modulators of LAP4-GFP expression in yeast, primary screen, S. cerevisiae, multiplex flow cytometry, MLPCN library; 3 h; median GFP as percent of DMSO wells; GFP response vs DMSO, % at 10 µM; 320,000 tested, 0.34% active; AID 2023, 2009;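 active = GFP response vs DMSO above a set limit, about the screen mean plus 3 SD, cut at about 150% in these data; inconclusive = under 70 cell events counted for the yeast strain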
# AGP1 TOR yeast – modulators of AGP1-GFP expression in yeast TOR pathway, primary screen, cell-based, multiplex flow cytometry, S. cerevisiae, MLPCN library. 3 h; GFP as percent of DMSO wells. GFP response vs DMSO, % at 10 µM. 320,000 tested, 0.02% active;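 active = GFP response relative to DMSO above a set limit, near screen average plus 3 SD, cut at about 150% in these data; inconclusive = fewer than 70 cells counted for the yeast strain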;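 also: median GFP channel fluorescence of the gated AGP1 strain per well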
# RPL19A TOR yeast – RPL19A-GFP expression modulators in yeast, primary screen, cell-based, S. cerevisiae, multiplex flow cytometry, MLPCN; S. cerevisiae RPL19A-GFP strain, 3 h; stronger effect = lower value; percent response vs DMSO, % at 10 µM; 330,000 tested, 0.3% active;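 active = percent response vs DMSO below 50%; inconclusive = fewer than 70 events counted for the yeast strain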;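 also: median channel GFP fluorescence of the barcoded RPL19A-GFP strain; ratio of sample median GFP to plate DMSO average so 100% = DMSO; lower means less RPL19A-GFP as with rapamycin TOR inhibition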
# Efflux pump mplx – inhibitors of Candida efflux pumps in yeast, primary screen, S. cerevisiae, Nile Red, multiplex | inhibition, % at 10 µM | S. cerevisiae Candida pump triplex | AID 485275, 2010 | 330,000 tested, 0.44% active;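 active = plate passing quality check with inhibition over a set limit, or well fluorescence over plate mean plus 4 SD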;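 also: Nile Red retained in pooled yeast measured as flow cytometry median fluorescence; 0% = buffer negative control and 100% = Enniatin B positive control; higher means more Nile Red kept so more efflux inhibition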
# MEP2-GFP yeast – modulators of MEP2-GFP levels in yeast, primary screen, S. cerevisiae, multiplex flow cytometry, MLPCN library; 330,000 tested, 0.51% active; AID 2016, 2009; GFP response vs DMSO, % at 10 µM; S. cerevisiae MEP2-GFP strain, 3 h; 100% = DMSO control level;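 active = GFP response versus DMSO above a set limit, roughly screen mean plus 3 SD, cut at about 180% in these data; inconclusive = fewer than 70 cells counted for a yeast strain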;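 also: median GFP fluorescence of the barcode-gated MEP2-GFP cells per well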
# CIT2-GFP yeast – modulators of CIT2-GFP expression in yeast, primary screen, S. cerevisiae, GFP fusion, multiplex flow cytometry, MLPCN library; S. cerevisiae CIT2-GFP strain, 3 h; 100 means same as DMSO wells; GFP response vs DMSO, % at 10 µM; 320,000 tested, 0.065% active;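 active = GFP response relative to DMSO above a set limit, near the screen mean plus 3 SD, cut at about 150% in these data; inconclusive = Fewer than 70 cells measured for a yeast strain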;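 also: ratio of well median GFP fluorescence to mean of DMSO wells on the plate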
# Yeast cmpd fluor – counter-screen for efflux pump inhibitors: compound fluorescence; shares compounds with Efflux pump mplx; S. cerevisiae AD/pABC3, flow cytometry; fluorescence ratio to DMSO, % at 10 µM; 1,700 tested, 4% active; AID 588517;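 active = fluorescence ratio to DMSO above its plate's cutoff, the plate mean ratio plus 5 SD, cut at about 210% in these data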;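 also: unstained yeast with no Nile Red so the signal is compound autofluorescence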
# Mdr1 pump inh – inhibitors of Candida albicans Mdr1 efflux, confirmation, flow cytometry, singleplex, Cherry Pick1 set | shares compounds with Efflux pump mplx | S. cerevisiae AD/CaMDR1, Nile Red efflux | inhibition, % at 10 µM | 1,700 tested, 1% active | AID 588518, 2011; in the data active = inhibition above about 26%;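 also: 0% = DMSO vehicle and 100% = reference inhibitor; higher means more Nile Red retained so more efflux inhibition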
# Cdr2 pump inh – inhibitors of Candida albicans Cdr2 efflux pump, confirmation, S. cerevisiae AD/CaCDR2, flow cytometry, cherry pick 1, singleplex. Nile Red retention. shares compounds with Efflux pump mplx. 1,700 tested, 4% active. Nile Red retention ratio vs DMSO, % at 10 µM; in the data active = Nile Red retention ratio vs DMSO above about 190%;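 also: higher ratio means more blocking of Cdr2 efflux of the dye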
# Cdr1 pump inh – inhibitors of Candida albicans Cdr1 efflux pump, confirmation, S. cerevisiae AD/CaCDR1, flow cytometry, cherry pick 1, singleplex; shares compounds with Efflux pump mplx; Nile Red efflux; inhibition, % at 10 µM; 1,700 tested, 1% active;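 active = inhibition above the screen-wide mean plus twice its standard deviation, cut at about 32% in these data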
# * hit, by the source's call; ? = inconclusive; / = no result given; + = active, no number; [ ] = another dose, or the depositor's remark. Only some compounds are listed: those with a hit (about 1.3% of all), similar ones and a draw of the others.
SMILES,LAP4-GFP MLPCN,AGP1 TOR yeast,RPL19A TOR yeast,Efflux pump mplx,MEP2-GFP yeast,CIT2-GFP yeast,Yeast cmpd fluor,Mdr1 pump inh,Cdr2 pump inh,Cdr1 pump inh
CCOC(CCn1c(SCC(=O)NC2CCCC2)nc2ccccc2c1=O)OCC,81,97,100,1,98,100,/,/,/,/
COC(=O)C(Cc1ccc(O)cc1)NC(=O)C(C)Oc1ccccc1 (configuration not stated),98,101,100,0,104,98,/,/,/,/
CCCc1nnc(NC(=O)COc2ccc3c(c2)OCO3)s1,106,96,102,93*,106,98,99,0,109,0
O=C(Nc1nnc(SCC(=O)N2CCOCC2)s1)C1CC(=O)N(c2ccccc2)C1 (configuration not stated),97,101,98,0,104,92,/,/,/,/
Cc1ccc(C)c(NC(=O)CCC(=O)N/N=C/c2cc([N+](=O)[O-])ccc2O)c1,96,98,94,1.4*,94,93,103,0,97,0
Cc1nn(C)c(Sc2ccccc2N)c1[N+](=O)[O-],129,98,102,0.9*,102,102,105,0,106,0
COC(=O)CSC1=NS(=O)(=O)c2ccccc21,146,91,82,0,90,92,/,/,/,/
CCN1CCN(C(CNS(=O)(=O)c2ccccc2)c2cccnc2)CC1 (configuration not stated),101,99,104,0,118,108,/,/,/,/
CC(C)c1ccc(N(C(=O)c2snc(C(N)=O)c2N)C(C(=O)NC2CCCC2)c2ccncc2)cc1 (configuration not stated),98,96,102,0,115,114,/,/,/,/
CCn1c2ccccc2c2cc(NC(=O)C(C)OC(=O)c3ccc(NC(=O)CC#N)cc3)ccc21 (configuration not stated),103,100,98,0.4*,104,96,106,0,104,0
CC(C)c1ccc(S(=O)(=O)N2CCN(C(=O)c3ccncc3)CC2)cc1,112,107,102,0,105,103,/,/,/,/
Cc1nn(-c2ccccc2)c(/N=C/c2ccccc2O)c1-c1ccccc1,99,102,100,0,99,98,/,/,/,/
O=C(Nc1ccc(S(=O)(=O)Nc2cnc3ccccc3n2)cc1)c1ccc([N+](=O)[O-])cc1Cl,86,99,103,0,97,111,/,/,/,/
COc1cccc(-c2sc3ccc(OC)cc3c2-c2ccc(OCCN3CCCC3)cc2)c1,/,/,/,73*,/,/,95,0,+,0
Cc1ccc(CN2C(=O)C(CC(C)C)Nc3ncnc(N4CCN(c5ccccc5)CC4)c32)cc1 (configuration not stated),98,97,96,0,95,102,109,0,117,0
COc1ccccc1C(=O)NC1CCN(C(=O)Nc2ccc(C)cc2)CC1,89,101,100,0,103,100,/,/,/,/
Cc1ccsc1CN(C)C(=O)CN1C(=O)NC(c2ccccc2)(c2ccccc2)C1=O,99,101,95,0,98,102,/,/,/,/
C=CCNC(=O)NC(=O)COC(=O)/C(C#N)=C/c1ccc(OC)cc1,99,96,106,0,93,98,/,/,/,/
O=C(COC(=O)c1ccc(Cl)cc1O)NCCN1C(=O)CSC1=O,112,103,106,0,106,102,108,0,112,0
CN(C)/C=C1/C=C(C=O)OC1=O,102,87,95,0,100,89,/,/,/,/
COc1ccccc1C(=O)NCCC(=O)Nc1ccc(S(=O)(=O)N2C(C)CCCC2C)cc1 (configuration not stated),97,105,98,1,100,92,/,/,/,/
NC(=O)c1oc2ccccc2c1NC(=O)c1ccc([N+](=O)[O-])o1,104,103,112,0,105,101,/,/,/,/
CNC(=O)c1c(O)c2cccc3c2n(c1=O)CC3,99,99,104,0,99,97,/,/,/,/
COc1cccc(/C=C2\SC(=S)N(CCCC(=O)N(CCO)c3ccccc3)C2=O)c1,103,98,99,0,99,94,/,/,/,/
COc1cccc(-c2sc3cc(OC)c(OC)cc3c2-c2ccc(OCCN3CCCCC3)cc2)c1,/,/,/,1,/,/,98,0,116,0
N#C/C(=C/c1ccc(-c2ccc(S(N)(=O)=O)cc2)o1)c1nc2ccccc2s1,133,91,104,2.6*,118,128,99,1,150,0
CN(C)C(=S)SCC(=O)Nc1ccc(Cl)cc1Cl,97,100,102,15*,90,94,98,0,94,0
COCCN(C(=O)CCC(=O)Nc1cc(C)on1)C(C(=O)NC(C)(C)C)c1ccc(OC)cc1 (configuration not stated),101,95,103,0,102,102,99,0,108,0
Cc1ccc(S(=O)(=O)NCc2cccnc2)cc1C(=O)N1CCCC1,99,98,102,0,98,97,/,/,/,/
Cc1cc(S(=O)(=O)N2CCOCC2)ccc1OCC(=O)Nc1ccc(Br)cc1F,95,100,103,0.9*,108,99,110,0,96,0
